Measured values published in the supplement of paper PMC10849652.
About 7,900 targets were measured; listed, in parts, are those with a hit and a random draw of the rest. About 0.6% of all pairs of compound and target were hits.

How the values were obtained:
Test in all cases: log2 fold change, soluble protein after heating vs DMSO (PISA); higher = thermal stabilisation; K562 cells, 10 uM, 30 min; active = over 0.2 and 3.5 SD of the protein, either way, in both replicates (recomputed)
[1] = compound: C1=CC=C(C=C1)[C@H](COC2=CC3=C(C=C2)NC(=O)N3)NC(=O)C4=CC=CN(C4=O)CC5=CC(=C(C=C5)F)F
How it was run: (§1)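 Thermal stability values are relative to control samples and come from duplicates. They are expressed as log2 fold changes. For measurement, K562 cells (2×10^6 cells/mL) received 10 μM compound for 30 min, and aliquots were heated for 3 min over 48°C-58°C, pooled, and extracted at 4°C in PBS with 0.5% NP-40. Soluble protein, the supernatant after 21,000xg for 90 min, was quantified by TMTpro 16plex LC-MS/MS with equalised channel sums.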

[2] = compound: CC1=C(SC2=C1C(=N[C@H](C3=NN=C(N32)C)CC(=O)N)C4=CC=C(C=C4)Cl)C
How it was run: as §1

[3] = compound: CC1=C2C(=CC=C1)N=C(N(C2=O)C3=CC=CC=C3C)CN4C=NC5=C(N=CN=C54)N
How it was run: as §1

[4] = compound: Cc1sc2c(c1C)C(c1ccc(Cl)cc1)=N[C@@H](CC(=O)OC(C)(C)C)c1nnc(C)n1-2
How it was run: as §1

[5] = compound: c1ccc([C@@H]2C[C@H]2NC2CCNCC2)cc1
How it was run: as §1

Measured: log2 fold change

TGFBI (UniProt Q15582)
inactive: [1] -0.115 | [2] -0.024 | [3] 0.019 | [4] -0.048 | [5] -0.08

SURF2 (UniProt Q15527)
Chain of UniProt Q15527 (Q15527 whole entry, looked up): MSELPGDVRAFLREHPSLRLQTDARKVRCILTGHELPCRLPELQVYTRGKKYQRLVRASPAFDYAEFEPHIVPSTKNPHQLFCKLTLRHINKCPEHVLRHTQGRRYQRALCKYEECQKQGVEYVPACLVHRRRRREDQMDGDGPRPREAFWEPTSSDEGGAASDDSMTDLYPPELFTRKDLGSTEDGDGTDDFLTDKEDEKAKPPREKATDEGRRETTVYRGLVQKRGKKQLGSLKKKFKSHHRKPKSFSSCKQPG
inactive: [1] 0.056 | [2] -0.018 | [3] 0.033 | [4] -0.047 | [5] -0.044

SRSF3 (UniProt P84103)
Chain of UniProt P84103 (P84103 whole entry, looked up): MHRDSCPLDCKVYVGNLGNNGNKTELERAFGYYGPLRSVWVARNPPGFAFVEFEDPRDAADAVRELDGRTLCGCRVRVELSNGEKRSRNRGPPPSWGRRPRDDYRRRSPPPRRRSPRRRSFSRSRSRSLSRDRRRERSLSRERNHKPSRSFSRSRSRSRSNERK
inactive: [1] 0.099 | [2] -0.18 | [3] -0.159 | [4] 0.152 | [5] 0.055

SP100 isoform 4 (UniProt P23497)
inactive: [1] -0.006 | [2] -0.015 | [3] -0.047 | [4] 0 | [5] 0.024

TM9SF4 (UniProt Q92544)
inactive: [1] -0.038 | [2] 0.008 | [3] -0.001 | [4] -0.047 | [5] -0.032

SNX3 (UniProt O60493)
Chain of UniProt O60493 (O60493 whole entry, looked up): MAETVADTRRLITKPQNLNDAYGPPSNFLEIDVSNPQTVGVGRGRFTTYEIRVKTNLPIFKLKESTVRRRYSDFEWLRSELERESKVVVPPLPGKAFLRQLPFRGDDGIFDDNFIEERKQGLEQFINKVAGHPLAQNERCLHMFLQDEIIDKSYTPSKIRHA
inactive: [1] -0.057 | [2] 0 | [3] 0.105 | [4] -0.006 | [5] -0.064

SNX15 (UniProt Q9NRS6)
inactive: [1] 0.065 | [2] -0.032 | [3] 0.141 | [4] 0.279 | [5] -0.081

SRPRB (UniProt Q9Y5M8)
Chain of UniProt Q9Y5M8 (Q9Y5M8 whole entry, looked up): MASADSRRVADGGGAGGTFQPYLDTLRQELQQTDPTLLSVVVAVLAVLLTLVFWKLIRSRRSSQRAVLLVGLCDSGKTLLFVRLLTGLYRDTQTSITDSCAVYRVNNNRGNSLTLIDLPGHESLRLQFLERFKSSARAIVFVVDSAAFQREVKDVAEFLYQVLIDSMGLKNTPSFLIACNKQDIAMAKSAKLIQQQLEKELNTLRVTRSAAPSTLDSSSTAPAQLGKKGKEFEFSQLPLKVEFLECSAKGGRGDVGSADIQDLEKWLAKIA
inactive: [1] -0.005 | [2] 0.014 | [3] 0.034 | [4] -0.017 | [5] -0.016

SPR (UniProt P35270)
Chain of UniProt P35270 (P35270 whole entry, looked up): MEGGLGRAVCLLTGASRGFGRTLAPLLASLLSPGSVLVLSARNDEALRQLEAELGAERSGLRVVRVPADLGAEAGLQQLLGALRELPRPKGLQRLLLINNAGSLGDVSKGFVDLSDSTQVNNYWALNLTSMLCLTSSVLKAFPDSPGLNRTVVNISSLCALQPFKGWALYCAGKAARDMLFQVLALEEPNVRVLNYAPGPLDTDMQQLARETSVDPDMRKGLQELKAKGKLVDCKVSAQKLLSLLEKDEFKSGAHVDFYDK
inactive: [1] 0.026 | [2] 0.04 | [3] 0.031 | [4] -0.058 | [5] -0.105

STK39 (UniProt Q9UEW8)
inactive: [1] -0.105 | [2] -0.015 | [3] 0.034 | [4] -0.026 | [5] -0.029

TBP (UniProt P20226)
inactive: [1] 0.016 | [2] 0.314 | [3] -0.158 | [4] 0.144 | [5] 0.07

SLC25A39 (UniProt Q9BZJ4)
inactive: [1] 0.031 | [2] -0.166 | [3] 0.149 | [4] 0.09 | [5] 0.019

STIM1 (UniProt Q13586)
inactive: [1] -0.051 | [2] 0.044 | [3] 0.008 | [4] -0.014 | [5] -0.019

SRSF10 (UniProt O75494)
inactive: [1] 0.001 | [2] -0.475 | [3] -0.187 | [4] 0.249 | [5] 0.17

TIMM44 (UniProt O43615)
inactive: [1] -0.099 | [2] 0.043 | [3] 0.088 | [4] 0.008 | [5] -0.017

TARBP1 (UniProt Q13395)
inactive: [1] -0.058 | [2] 0.048 | [3] 0.081 | [4] -0.073 | [5] -0.027

SSR4 (UniProt P51571)
inactive: [1] 0.045 | [2] 0.046 | [3] 0.002 | [4] -0.048 | [5] -0.018

SMAP2 (UniProt Q8WU79)
Chain of UniProt Q8WU79 (Q8WU79 whole entry, looked up): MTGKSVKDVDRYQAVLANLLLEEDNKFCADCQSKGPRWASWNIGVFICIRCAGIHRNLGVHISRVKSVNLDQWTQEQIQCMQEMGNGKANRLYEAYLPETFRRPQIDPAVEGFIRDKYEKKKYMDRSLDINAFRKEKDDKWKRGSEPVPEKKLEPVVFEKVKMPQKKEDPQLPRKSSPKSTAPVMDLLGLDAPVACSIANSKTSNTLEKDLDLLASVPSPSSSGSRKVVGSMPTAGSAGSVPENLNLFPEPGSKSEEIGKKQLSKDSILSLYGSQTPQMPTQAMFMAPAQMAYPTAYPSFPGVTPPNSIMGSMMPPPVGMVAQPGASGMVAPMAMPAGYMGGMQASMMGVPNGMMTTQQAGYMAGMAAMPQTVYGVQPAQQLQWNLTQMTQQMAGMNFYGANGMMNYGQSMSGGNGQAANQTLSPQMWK
inactive: [1] -0.041 | [2] 0.013 | [3] 0.086 | [4] 0.001 | [5] 0.011

SMCHD1 (UniProt A6NHR9)
inactive: [1] 0.129 | [2] 0.141 | [3] 0.063 | [4] 0.01 | [5] 0.036

SUCLG1 (UniProt P53597)
inactive: [1] 0.004 | [2] 0.073 | [3] 0.042 | [4] -0.021 | [5] -0.041

STAM2 (UniProt O75886)
inactive: [1] -0.015 | [2] 0.005 | [3] 0.014 | [4] 0.016 | [5] -0.001

SPPL2B (UniProt Q8TCT7)
inactive: [1] 0.039 | [2] 0.132 | [3] 0.049 | [4] 0.024 | [5] -0.022

SLC7A6 (UniProt Q92536)
inactive: [1] -0.063 | [2] 0.023 | [3] 0.053 | [4] 0.012 | [5] 0.06

SUMO1 (UniProt P63165)
inactive: [1] -0.004 | [2] -0.097 | [3] -0.048 | [4] 0.231 | [5] 0.152

SMARCA5 (UniProt O60264)
inactive: [1] -0.168 | [2] 0.063 | [3] 0.105 | [4] -0.026 | [5] -0.006

SOX5 (UniProt P35711)
Chain of UniProt P35711 (P35711 whole entry, looked up): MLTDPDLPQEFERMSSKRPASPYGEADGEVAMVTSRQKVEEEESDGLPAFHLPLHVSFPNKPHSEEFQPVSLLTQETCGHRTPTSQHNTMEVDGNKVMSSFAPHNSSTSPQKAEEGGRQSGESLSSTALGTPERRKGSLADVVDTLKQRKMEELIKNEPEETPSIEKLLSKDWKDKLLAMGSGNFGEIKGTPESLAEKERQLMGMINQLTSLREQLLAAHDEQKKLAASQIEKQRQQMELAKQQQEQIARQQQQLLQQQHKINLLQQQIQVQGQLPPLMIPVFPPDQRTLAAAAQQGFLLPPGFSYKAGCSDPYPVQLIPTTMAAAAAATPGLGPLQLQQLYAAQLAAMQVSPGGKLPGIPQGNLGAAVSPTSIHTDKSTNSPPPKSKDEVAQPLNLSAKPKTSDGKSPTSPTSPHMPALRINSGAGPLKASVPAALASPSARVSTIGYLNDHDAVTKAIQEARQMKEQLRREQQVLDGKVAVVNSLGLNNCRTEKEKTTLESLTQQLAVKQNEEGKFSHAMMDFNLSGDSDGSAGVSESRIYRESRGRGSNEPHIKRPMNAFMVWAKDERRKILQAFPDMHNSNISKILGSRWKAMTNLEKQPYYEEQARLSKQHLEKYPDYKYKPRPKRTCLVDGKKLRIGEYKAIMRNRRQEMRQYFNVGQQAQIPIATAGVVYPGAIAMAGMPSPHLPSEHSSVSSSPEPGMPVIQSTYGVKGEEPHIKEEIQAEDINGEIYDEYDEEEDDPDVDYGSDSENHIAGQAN
inactive: [1] -0.033 | [2] 0.005 | [3] -0.058 | [4] -0.018 | [5] -0.022

SLC4A2 (UniProt P04920)
inactive: [1] -0.042 | [2] 0.016 | [3] 0.019 | [4] -0.038 | [5] 0.088

SRCAP (UniProt Q6ZRS2)
inactive: [1] 0.074 | [2] 0.013 | [3] 0.101 | [4] -0.005 | [5] -0.136

TAOK3 (UniProt Q9H2K8)
inactive: [1] 0 | [2] 0.057 | [3] 0.002 | [4] -0.003 | [5] -0.024

SPTBN4 (UniProt Q9H254)
inactive: [1] -0.058 | [2] -0.083 | [3] 0.148 | [4] 0.014 | [5] -0.001

STOM (UniProt P27105)
inactive: [1] 0.06 | [2] -0.019 | [3] -0.014 | [4] -0.021 | [5] 0.082

SLC9A6 isoform 2 (UniProt Q92581)
inactive: [1] -0.007 | [2] 0.066 | [3] 0.068 | [4] -0.014 | [5] 0.047

STAT5A (UniProt P42229)
Chain of UniProt P42229 (P42229 whole entry, looked up): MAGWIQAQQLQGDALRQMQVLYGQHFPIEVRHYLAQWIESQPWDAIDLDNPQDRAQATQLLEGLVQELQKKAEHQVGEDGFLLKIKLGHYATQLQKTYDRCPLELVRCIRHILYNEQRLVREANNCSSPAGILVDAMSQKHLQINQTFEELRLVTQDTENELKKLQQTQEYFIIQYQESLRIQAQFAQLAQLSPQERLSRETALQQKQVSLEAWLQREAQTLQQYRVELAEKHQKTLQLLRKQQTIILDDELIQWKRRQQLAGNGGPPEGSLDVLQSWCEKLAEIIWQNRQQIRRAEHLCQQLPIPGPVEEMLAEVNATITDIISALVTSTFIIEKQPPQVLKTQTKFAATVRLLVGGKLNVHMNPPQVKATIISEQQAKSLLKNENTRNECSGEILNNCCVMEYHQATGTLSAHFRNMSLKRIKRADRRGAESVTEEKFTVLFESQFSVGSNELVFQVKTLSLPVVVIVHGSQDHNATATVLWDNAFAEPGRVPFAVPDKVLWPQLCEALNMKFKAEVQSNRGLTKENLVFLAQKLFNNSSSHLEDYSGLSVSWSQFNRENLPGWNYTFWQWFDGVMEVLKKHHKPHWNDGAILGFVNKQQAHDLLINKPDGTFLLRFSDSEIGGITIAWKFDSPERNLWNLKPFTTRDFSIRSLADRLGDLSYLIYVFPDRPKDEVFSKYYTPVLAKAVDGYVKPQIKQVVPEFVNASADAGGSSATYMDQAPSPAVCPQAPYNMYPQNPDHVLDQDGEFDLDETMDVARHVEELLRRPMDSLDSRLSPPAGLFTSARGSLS
inactive: [1] -0.028 | [2] 0.058 | [3] 0.134 | [4] -0.006 | [5] 0.008

SPTBN1 (UniProt Q01082)
inactive: [1] -0.002 | [2] -0.033 | [3] 0.078 | [4] 0.027 | [5] 0.013

SMC5 (UniProt Q8IY18)
inactive: [1] 0.017 | [2] 0.045 | [3] -0.006 | [4] -0.028 | [5] -0.005

SLC25A36 (UniProt Q96CQ1)
inactive: [1] 0.027 | [2] -0.041 | [3] -0.066 | [4] 0.051 | [5] -0.008

SLK isoform 2 (UniProt Q9H2G2)
inactive: [1] 0.016 | [2] 0.034 | [3] 0.042 | [4] 0.021 | [5] -0.005

SRI (UniProt P30626)
Chain of UniProt P30626 (P30626 whole entry, looked up): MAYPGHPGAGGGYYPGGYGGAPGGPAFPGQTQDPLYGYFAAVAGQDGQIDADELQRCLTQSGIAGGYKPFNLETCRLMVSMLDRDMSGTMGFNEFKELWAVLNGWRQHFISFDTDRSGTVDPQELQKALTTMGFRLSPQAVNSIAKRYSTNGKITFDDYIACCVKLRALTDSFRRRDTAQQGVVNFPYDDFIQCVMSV
inactive: [1] -0.034 | [2] 0.111 | [3] 0.043 | [4] -0.093 | [5] -0.064

TELO2 (UniProt Q9Y4R8)
inactive: [1] -0.031 | [2] -0.05 | [3] 0.037 | [4] 0.039 | [5] 0.005

TBK1 (UniProt Q9UHD2)
inactive: [1] -0.014 | [2] 0.007 | [3] 0.041 | [4] 0.011 | [5] -0.049

SUCLA2 (UniProt Q9P2R7)
inactive: [1] -0.029 | [2] 0.07 | [3] 0.113 | [4] -0.017 | [5] -0.044

SMAP (UniProt O00193)
Chain of UniProt O00193 (O00193 whole entry, looked up): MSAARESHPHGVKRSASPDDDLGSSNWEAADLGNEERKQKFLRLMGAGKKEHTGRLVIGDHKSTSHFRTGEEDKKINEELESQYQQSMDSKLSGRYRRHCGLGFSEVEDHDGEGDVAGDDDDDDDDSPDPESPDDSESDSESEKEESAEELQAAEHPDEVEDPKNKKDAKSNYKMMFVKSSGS
inactive: [1] -0.082 | [2] 0.011 | [3] 0.03 | [4] -0.039 | [5] 0.003

SRSF4 (UniProt Q08170)
inactive: [1] 0.09 | [2] -0.166 | [3] -0.124 | [4] 0.073 | [5] 0.096

STXBP5 (UniProt Q5T5C0)
inactive: [1] -0.011 | [2] 0.017 | [3] 0.15 | [4] -0.04 | [5] -0.027

SMPD4 isoform 2 (UniProt Q9NXE4)
inactive: [1] -0.25 | [2] -0.029 | [3] -0.048 | [4] -0.061 | [5] -0.097

TECR (UniProt Q9NZ01)
inactive: [1] -0.015 | [2] 0.049 | [3] 0.033 | [4] -0.046 | [5] 0

SPG11 (UniProt Q96JI7)
inactive: [1] 0.095 | [2] 0.05 | [3] 0.444 | [4] 0.24 | [5] 0.083

STAT6 (UniProt P42226)
inactive: [1] -0.02 | [2] -0.019 | [3] 0.198 | [4] 0.009 | [5] -0.015

SQSTM1 (UniProt Q13501)
Chain of UniProt Q13501 (Q13501 whole entry, looked up): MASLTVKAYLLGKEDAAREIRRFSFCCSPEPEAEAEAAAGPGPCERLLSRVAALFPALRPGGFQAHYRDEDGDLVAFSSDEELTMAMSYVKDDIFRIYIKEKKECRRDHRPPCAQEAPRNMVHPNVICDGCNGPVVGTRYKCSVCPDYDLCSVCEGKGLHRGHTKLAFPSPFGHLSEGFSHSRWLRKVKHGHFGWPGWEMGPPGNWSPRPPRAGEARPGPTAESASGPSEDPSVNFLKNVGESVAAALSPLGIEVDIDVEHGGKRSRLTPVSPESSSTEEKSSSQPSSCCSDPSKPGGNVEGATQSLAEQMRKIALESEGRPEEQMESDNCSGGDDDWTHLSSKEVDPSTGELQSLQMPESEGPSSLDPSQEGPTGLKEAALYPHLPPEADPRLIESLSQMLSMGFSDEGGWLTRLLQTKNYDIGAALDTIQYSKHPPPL
inactive: [1] 0 | [2] 0.097 | [3] -0.128 | [4] 0.096 | [5] 0.012

TMBIM6 isoform 2 (UniProt P55061)
Chain of UniProt P55061 (P55061 whole entry, looked up): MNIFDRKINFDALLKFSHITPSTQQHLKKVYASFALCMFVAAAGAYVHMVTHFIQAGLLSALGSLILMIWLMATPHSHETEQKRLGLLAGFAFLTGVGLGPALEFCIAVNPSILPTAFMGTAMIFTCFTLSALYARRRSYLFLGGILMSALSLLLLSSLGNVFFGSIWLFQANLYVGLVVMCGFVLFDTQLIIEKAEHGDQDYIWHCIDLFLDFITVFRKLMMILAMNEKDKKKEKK
inactive: [1] -0.037 | [2] -0.022 | [3] 0.041 | [4] -0.03 | [5] 0.041

SUN2 (UniProt Q9UH99)
Chain of UniProt Q9UH99 (Q9UH99 whole entry, looked up): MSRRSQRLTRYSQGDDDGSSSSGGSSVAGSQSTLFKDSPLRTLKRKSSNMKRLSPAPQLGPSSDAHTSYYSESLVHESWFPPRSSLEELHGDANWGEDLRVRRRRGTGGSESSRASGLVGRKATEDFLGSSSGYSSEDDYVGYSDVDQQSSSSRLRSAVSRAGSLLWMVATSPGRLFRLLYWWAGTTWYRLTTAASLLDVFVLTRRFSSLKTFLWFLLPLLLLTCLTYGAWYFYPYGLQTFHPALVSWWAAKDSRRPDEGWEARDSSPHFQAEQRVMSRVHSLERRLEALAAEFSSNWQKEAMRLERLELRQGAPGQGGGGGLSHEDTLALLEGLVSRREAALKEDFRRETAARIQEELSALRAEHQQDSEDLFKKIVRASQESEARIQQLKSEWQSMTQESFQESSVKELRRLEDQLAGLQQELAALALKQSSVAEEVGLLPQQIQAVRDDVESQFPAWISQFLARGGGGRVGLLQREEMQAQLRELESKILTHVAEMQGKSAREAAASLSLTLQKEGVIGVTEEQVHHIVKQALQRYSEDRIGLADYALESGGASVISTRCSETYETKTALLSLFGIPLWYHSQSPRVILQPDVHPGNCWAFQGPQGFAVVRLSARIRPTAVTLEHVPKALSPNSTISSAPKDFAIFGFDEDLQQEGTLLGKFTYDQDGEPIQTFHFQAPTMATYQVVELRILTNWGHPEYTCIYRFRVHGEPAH
inactive: [1] 0.029 | [2] -0.004 | [3] -0.025 | [4] 0.025 | [5] -0.015

SSRP1 (UniProt Q08945)
inactive: [1] -0.027 | [2] 0.023 | [3] 0.087 | [4] -0.051 | [5] -0.016

TBC1D5 isoform 2 (UniProt Q92609)
inactive: [1] -0.046 | [2] 0.055 | [3] 0.066 | [4] 0.003 | [5] -0.034
